Assay results reported in PubChem BioAssay AID1063 (University of Pittsburgh Molecular Library Screening Center, 2008).
Out of some 200,000 compounds screened, about 18,000 (9%) were called active. Cut-off read from the data, not from the text of the source: active = inhibition above about 50%; inactive = the rest. What follows is part of a selection rich in actives, with near analogues and random picks from the rest.

Experiment: antileishmanial activity against promastigotes – primary screen (AID 1063);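 note: promastigotes grown with compound for 44 hours at 28 °C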
Conditions: Leishmania major promastigotes, resazurin fluorescence viability; at 10 µM; stronger effect = higher value

| SMILES | inhibition |
| --- | --- |
| O=C(CN1CCCCC1)Nc1ccccc1Cl | -0.98% (inactive) |
| COc1ccc(CN2CCCC(CNC(=O)c3ccc(F)cc3)C2)cc1OC (centres undefined) | 14.8% (inactive) |
| CCCn1nc(Oc2nc(NC(C)C)nc(N(C)C)n2)ccc1=O | 7.02% (inactive) |
| Cn1c(=O)cc(OCCCC(=O)N2CCN(Cc3ccc4c(c3)OCO4)CC2)c2ccccc21 | 11.9% (inactive) |
| Cc1cccc2nc(CSc3nc4[nH]ncc4c(=O)n3-c3cccc(Cl)c3)cc(=O)n12 | 56.1% (active) |
| CN(c1ccc(OCC(=O)OCC(=O)Nc2cccc([N+](=O)[O-])c2)cc1)S(=O)(=O)c1ccc(F)cc1 | -5.95% (inactive) |
| CCN(CC)S(=O)(=O)c1cc([N+](=O)[O-])ccc1N=Nc1c(O)n(C)c2ccccc12 | 65.5% (active) |
| CCOn1c(=O)c(=O)n(O)c2ccccc21 | -2.81% (inactive) |
| CCc1ccccc1NC(=O)CN(c1ccc(OC)cc1OC)S(=O)(=O)c1ccccc1[N+](=O)[O-] | 27.7% (inactive) |
| CC(C)CC(CC(C)C)=NNC(=O)c1ccc(CSc2nncn2C)cc1 | -4.77% (inactive) |
| CCOC(=O)c1c(C)[nH]c2c1-c1ccccc1C(=O)C2=O | 100% (active) |
| O=C(Nc1ccc2c(c1)OCO2)c1ccc(N2C(=O)c3ccccc3C2=O)cc1 | -0.72% (inactive) |
| CCOC(=O)c1cccc(NC(=O)CCOc2ccccc2)c1 | 9.18% (inactive) |
| COC(=O)C1=C(N)Oc2cc(C)oc(=O)c2C1c1cccnc1 (centres undefined) | 42.3% (inactive) |
| Cc1ccc(F)cc1NC(=O)c1ccc2c(c1)OCO2 | -6.66% (inactive) |
| O=C1c2ccccc2NC(c2ccccc2O)N1NS(=O)(=O)c1ccccc1 (centres undefined) | 7.23% (inactive) |
| CC1Cc2ccccc2N1C(=O)CSc1nnc(-c2ccc(S(=O)(=O)N3CCCC3)cc2)n1C (centres undefined) | 97.9% (active) |
| Cc1cc(/C=N/NC(=O)c2cccnc2)c(C)n1CC(C)C | -1.49% (inactive) |
| CCCC(=O)Nc1nnc(-c2ccccc2)o1 | -6.09% (inactive) |
| CCOc1ccc(-n2c(O)c(/C=N/Nc3nc(C)cc(C)n3)c3ccccc3c2=O)cc1 | 14% (inactive) |
| Cc1ccc(CN2CCN(/N=C/c3cccnc3)CC2)c(C)c1 | 13.4% (inactive) |
| Cc1nnc(N/N=C/C2CC=CCC2)[nH]c1=O (centres undefined) | -5.21% (inactive) |

| SMILES | inhibition |
| --- | --- |
| CCOC(=O)c1oc2c(CN3CCN(C)CC3)c(O)ccc2c(=O)c1-c1ccc(Br)cc1 | 23.6% (inactive) |
| CCC(C)(NC(=O)c1ccccn1)C(=O)NC1CCCCC1 (centres undefined) | 0.94% (inactive) |
| CN(C)NC(=O)C(NC(=O)c1ccc(N)cc1)C12CC3CC(CC(C3)C1)C2 (centres undefined) | 3.34% (inactive) |
| CCC(=O)N1CCC(C(N)=O)(N2CCCCC2)CC1 | 0.56% (inactive) |
| CSc1ccccc1NC(=O)CN(C)CC(=O)Nc1ccc(Cl)cc1[N+](=O)[O-] | 12% (inactive) |
| COc1cc(/C=C2\SC(=S)N(Nc3ncc(C(F)(F)F)cc3Cl)C2=O)cc(OC)c1OC | -11.1% (inactive) |
| Cc1cccc(N(CC(=O)N2CCOCC2)S(C)(=O)=O)c1 | 0.32% (inactive) |
| Cc1ccc(-n2c(N)c(C(=O)N3CCOCC3)sc2=S)c(C)c1 | 6.62% (inactive) |
| COc1cc(NC(=S)N2CCCC(C)C2)cc(OC)c1OC (centres undefined) | 4.64% (inactive) |
| COc1ccc(-c2cc3nc(C)c(CCC(=O)NC(C)CCc4ccco4)c(C)n3n2)c(OC)c1 (centres undefined) | 100% (active) |
| CC(C)(C)C1CCC(C(=O)Nc2cccnc2)CC1 (centres undefined) | -5.65% (inactive) |
| CC(NC(=O)Nc1ccc2c(c1)OCO2)c1ccncc1 (centres undefined) | -3.06% (inactive) |
| Cc1ccc(Oc2cnn(-c3ccccc3)c(=O)c2Br)cc1 | 46.6% (inactive) |
| CC1Cc2ccccc2N1C1=CC(=O)CC(C)(C)C1 (centres undefined) | 7.71% (inactive) |
| COc1ccc(C2SCCN2S(=O)(=O)c2ccccc2)cc1OC (centres undefined) | 22.3% (inactive) |
| Cn1cc(CN2CCC(C(O)CCc3ccccc3)CC2)c(-c2ccccc2F)n1 (centres undefined) | -2.53% (inactive) |
| CC1=C(C)C(=O)OC(C(C)C2CCC3C4CC=C5CC(OC6OC(COC7OC(CO)C(O)C(O)C7O)C(O)C(O)C6O)CC(O)C5(C)C4CCC23C)C1 (centres undefined) | -11.1% (inactive) |
| Cc1ccc(C)c(Cn2nnc3c(=O)[nH]c(C(=O)Nc4ccc(F)cc4)nc32)c1 | 39% (inactive) |
| O=C(NC1(C(F)(F)F)NC(=O)N(C2CCCCC2)C1=O)c1ccco1 (centres undefined) | -0.8% (inactive) |
| S=c1[nH]nc(NCCc2ccccc2)s1 | -6.01% (inactive) |
| CC(C)(C)C(=O)Nc1ccc(C(=O)N/N=C/c2ccccc2OC(=O)c2ccc(Cl)cc2Cl)cc1 | 40.8% (inactive) |
| O=C(NCCOCc1ccc(Cl)cc1)c1ncn[nH]1 | 24.4% (inactive) |

| SMILES | inhibition |
| --- | --- |
| O=C(NC1CCN(Cc2ccccc2)CC1)c1cc(Br)c(Br)[nH]1 | 60.3% (active) |
| O=C(NCc1ccccc1)C1=C[C@@H](c2ccc(C(F)(F)F)cc2)C[C@@H](OCc2ccc(CO)cc2)O1 | 87% (active) |
| COc1cc(CN2CCN(Cc3ccc(C)cc3)CC2)c([N+](=O)[O-])cc1OC | 53.4% (active) |
| CCOc1ccc(C(c2c(C)[nH][nH]c2=O)c2c(C)[nH][nH]c2=O)cc1OCC | 22.5% (inactive) |
| COc1ccccc1CNCc1cccs1 | 7.82% (inactive) |
| CC(NC(=S)Nc1ccc(S(N)(=O)=O)cc1)c1ccc2c(c1)OCO2 (centres undefined) | 70% (active) |
| CC(=O)c1ccc(NC(=O)N[C@@H](Cc2ccccc2)C(=O)O)cc1 | -5.12% (inactive) |
| O=C(NCCCNc1ccc([N+](=O)[O-])cc1Cl)c1ccccc1F | 11.1% (inactive) |
| CC1(C)C(=O)Nc2ccccc2N1C(=O)COC(=O)Cn1cnc2ccccc2c1=O | -3.68% (inactive) |
| CC1=NN(C(=O)CCCc2ccccc2)C(O)(C(F)(F)F)C1 (centres undefined) | -11.2% (inactive) |
| Cc1cccc(CC(=O)N2CCN=C2SCc2ccc([N+](=O)[O-])cc2)c1 | 88.4% (active) |
| CCOc1ccc(Nc2nc(Cl)nc(N3CCN(c4ccc(OC)cc4)CC3)n2)cc1 | 53% (active) |
| CCN(CC)C(=O)Oc1ccc(OC(=O)N(CC)CC)cc1 | -5.77% (inactive) |
| Cc1cccc(-n2c(Cc3cc(=O)[nH]c(=O)[nH]3)nnc2SCC(=O)Nc2cccc(C(F)(F)F)c2)c1 | -1.75% (inactive) |
| CCOC(=O)CNc1nc(Cl)nc(Nc2ccccc2)n1 | 6.65% (inactive) |
| Cc1cc(OCCCC(=O)NCCN2C(=O)S/C(=C\c3cccnc3)C2=O)ccc1Cl | 42.1% (inactive) |
| COc1ccc(Cn2c(=O)cc(C)[nH]c2=S)cc1 | -4.72% (inactive) |
| CCc1nnc(NC(=O)CSc2nc3ccccc3c(=O)n2CCCOC)s1 | 11.7% (inactive) |
| CC(C)(C)n1nc2c(c1NC(=O)c1cc3ccccc3o1)CSC2 | 1.01% (inactive) |
| Cc1cc([N+](=O)[O-])nn1Cc1ccc(F)cc1 | 10.1% (inactive) |
